# In the supplement of paper PMC12636033:
# ± gives the standard deviation of the averaged measurements. Whole data set: some 33,000 sequences, median “E-score (rank enrichment, -0.5 to 0.5)” near -0.0075, cut for the highest 2% near 0.23. The entries come from a sample that favours the highest values as a whole.
# Tested on: WT Max(13-93) synthetic (M65Nle)
# Assay: PBM 8-mer E-score (E-score (rank enrichment, -0.5 to 0.5)); higher = stronger preferential binding
# Protocol: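 Protein binding microarray (universal PBM chip covering all 10-mers in fixed probe flanks) with chemically synthesized human Max(13-93) bHLH-LZ analogs (not full-length Max) bearing noncanonical residues (hArg, Tha, Aib, Nle at 65) and aromatic Cys staples. Read-out per 8-mer (and its reverse complement): E-score (rank-based enrichment, -0.5 to 0.5) and Z-score of median probe intensity.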
row,Sequence,PBM 8-mer E-score
1,CAAACACC,0.118 ± 0.15
2,ATGTGTTC,0.106 ± 0.0063
3,GGACATCC,-0.188 ± 0.068
4,ACAACACC,0.158 ± 0.0054
5,AGAGCACA,-0.0234 ± 0.086
6,GCGTGCCA,-0.0642 ± 0.045
7,GCAATCAC,0.0355 ± 0.036
8,ACAAACAC,0.268 ± 0.053
9,CGTATTTA,0.285 ± 0.056
10,TAGGCCAA,-0.0597 ± 0.035
11,CATAAAAC,0.0726 ± 0.027
12,ACGTTATA,0.241 ± 0.038
13,CCACCTGG,0.0162 ± 0.071
14,CCACGTAG,-0.0793 ± 0.044
15,TCATACGA,0.115 ± 0.021
16,ACGGGGTC,-0.061 ± 0.014
17,AATAATGC,0.245 ± 0.095
18,ACATGATG,0.0731 ± 0.012
19,ACTTGGTC,0.0597 ± 0.089
20,AACACGTG,0.4954 ± 0.001
21,AGCATGCG,0.326 ± 0.055
22,AGCTGGAT,-0.164 ± 0.054
23,AACCATTC,0.0337 ± 0.04
24,CTATACAG,0.0775 ± 0.017
25,GTAACACA,0.238 ± 0.024
26,AAACCCAT,0.236 ± 0.013

row,Sequence,PBM 8-mer E-score
1,CGATAAAA,0.0372 ± 0.13
2,AATGGTCT,-0.085 ± 0.06
3,TATTACAA,0.181 ± 0.024
4,AAATGCGA,-0.0159 ± 0.018
5,CCATGCTC,0.084 ± 0.019
6,ATCGCGCA,-0.034 ± 0.026
7,AATGCCGC,-0.0772 ± 0.0051
8,ATAATACC,0.203 ± 0.026
9,GCATAACA,0.27 ± 0.04
10,ATCTCAAA,-0.0195 ± 0.13
11,AAGGCGTC,-0.0911 ± 0.022
12,ACAAGCAA,0.239 ± 0.01
13,CCGCTTAG,-0.158 ± 0.088
14,CACGCGAG,0.0779 ± 0.018
15,CCAAGGCG,-0.191 ± 0.077
16,CCATGTAG,0.14 ± 0.045
17,TATAATAA,0.2203 ± 0.00023
18,CCATAACC,0.145 ± 0.0043
19,ACCCCGCC,0.279 ± 0.035
20,ACGCGCGA,0.114 ± 0.066
21,ACGTTTAG,0.0123 ± 0.031
22,CAAGAATA,0.13 ± 0.035
23,AAATTCGG,0.0747 ± 0.038
24,GACGTAAA,0.0324 ± 0.088
25,CCATATGC,0.112 ± 0.14
26,ACTCTTAC,0.0838 ± 0.051

row,Sequence,PBM 8-mer E-score
1,CAAAACCA,0.0992 ± 0.086
2,GTACCAAA,0.104 ± 0.08
3,GCAAGCAA,-0.0138 ± 0.026
4,AGTGGCAT,0.077 ± 0.041
5,AAACGTGA,0.146 ± 0.13
6,CATGATAA,0.296 ± 0.039
7,CACGCGCA,0.149 ± 0.079
8,ACCATTCG,-0.0773 ± 0.11
9,AGGGCACT,-0.053 ± 0.033
10,TCGTGAAA,-0.119 ± 0.14
11,GCAATGGC,0.0112 ± 0.019
12,CGGCATGC,0.124 ± 0.05
13,GGGAGATA,0.0313 ± 0.14
14,ATGTTAAG,0.107 ± 0.028
15,TATGTTGA,0.233 ± 0.0055
16,ACTAGTAT,0.184 ± 0.02
17,AGTATCTA,0.253 ± 0.022
18,AAGAACGA,0.129 ± 0.018
19,AAGCACGT,0.367 ± 0.028
20,ATGCTTTA,0.277 ± 0.0049
21,GATAACAA,0.0563 ± 0.033
22,CTTAAGTC,0.0284 ± 0.017
23,GTATGCAC,0.1415 ± 0.00096
24,AGTTTAAA,0.164 ± 0.0074
25,ACCGAAGC,-0.0719 ± 0.043
26,CCAGGAGC,-0.312 ± 0.0027

row,Sequence,PBM 8-mer E-score
1,GTGCCTCA,-0.133 ± 0.12
2,AACATAAG,0.097 ± 0.013
3,CCGCGTGC,0.268 ± 0.051
4,ACGGGCTG,-0.16 ± 0.005
5,AAGCACAA,0.0693 ± 0.08
6,CACGCGGC,0.323 ± 0.0093
7,ATACATGG,0.134 ± 0.045
8,ACGCATGG,0.243 ± 0.026
9,CTTACTCA,0.0397 ± 0.06
10,GTGTTAAC,0.0845 ± 0.082
11,CCACATGA,0.24 ± 0.057
12,GACGTGCA,0.132 ± 0.021
13,CTAACTAC,-0.0993 ± 0.059
14,ACGTGACC,0.298 ± 0.018
15,GAAGCCCA,-0.0819 ± 0.0058
16,TCACGTCA,-0.00158 ± 0.0094
17,AGGACAAT,0.183 ± 0.045
18,ATGCACAG,0.108 ± 0.0019
19,GATACAAA,0.0639 ± 0.0017
20,CCCATTAA,0.0514 ± 0.069
21,CTATCTGC,-0.0743 ± 0.063
22,AGCCGTCA,-0.0749 ± 0.036
23,GCACATCC,-0.00788 ± 0.08
24,TATTATAA,0.291 ± 0.094
25,CATGTGAA,0.249 ± 0.059
26,GACAATAC,0.202 ± 0.02

row,Sequence,PBM 8-mer E-score
1,GATGTGAC,-0.231 ± 0.026
2,ATTTCCTA,0.135 ± 0.027
3,GCACGTGC,0.489 ± 0.0044
4,CCGTGCCA,-0.0364 ± 0.14
5,CAGTACAC,0.0197 ± 0.13
6,ATCGTCTG,-0.0768 ± 0.04
7,GTATGACA,0.245 ± 0.062
8,ACATGTCT,0.222 ± 0.1
9,AATGAATG,0.2671 ± 0.0011
10,AGATCTAG,-0.118 ± 0.06
11,AAGCATAC,0.105 ± 0.023
12,GACGTGGC,-0.0348 ± 0.019
13,ACGTGAAC,0.0244 ± 0.025
14,TATGCATA,0.181 ± 0.037
15,ACATGTGA,0.389 ± 0.00049
16,ACGTGGGG,0.164 ± 0.08
17,ACGTGCCG,0.206 ± 0.029
18,ACATGCCT,0.219 ± 0.077
19,TCAGTACA,-0.0447 ± 0.075
20,ACATATAC,-0.00226 ± 0.03
21,AACTTGCA,0.193 ± 0.046
22,CACGCTCA,0.0695 ± 0.057
23,CAAAACAC,0.073 ± 0.066
24,ACGTGGCA,0.33 ± 0.0069
25,AAAAATAG,0.102 ± 0.059
26,CTCATGTA,0.138 ± 0.03

row,Sequence,PBM 8-mer E-score
1,CCACGAGC,-0.0509 ± 0.015
2,ACGTGCAC,0.391 ± 0.021
3,GTTAATTA,0.13 ± 0.14
4,AGTGTGTA,0.101 ± 0.012
5,ACCATACA,0.0446 ± 0.2
6,TAGCTGGA,-0.111 ± 0.035
7,CAAGCACC,-0.0769 ± 0.043
8,CTTAATGA,0.0202 ± 0.07
9,AATAATGG,0.044 ± 0.046
10,AAAACATT,0.147 ± 0.033
11,ACTTGCTA,0.0291 ± 0.18
12,ATGACAAC,0.166 ± 0.029
13,TGTTAACA,0.317 ± 0.13
14,CAACTCGG,-0.13 ± 0.11
15,AATCATGA,0.134 ± 0.038
16,TGTAGAAA,0.284 ± 0.026
17,TAAACAGA,0.128 ± 0.15
18,AAGTTAAT,0.234 ± 0.036
19,CCATGCAA,0.127 ± 0.083
20,ATCATGTG,0.264 ± 0.022
21,CCGTGCAC,0.0618 ± 0.097
22,ACAATGCC,0.0109 ± 0.11
23,AACATGTC,0.12 ± 0.037
24,ACCGCGTA,0.0537 ± 0.048
25,AAAATCCA,0.26 ± 0.06
26,CAAAGTAA,0.0802 ± 0.022

row,Sequence,PBM 8-mer E-score
1,AGCTAATG,-0.0403 ± 0.0067
2,TAATGACA,0.256 ± 0.013
3,CAATGTGA,0.179 ± 0.0028
4,AGAAAGTA,0.204 ± 0.0097
5,ATTTTGTA,0.237 ± 0.051
6,GAACCAAC,0.0313 ± 0.051
7,ATTAAGTG,0.106 ± 0.19
8,GCGCTACA,-0.115 ± 0.006
9,GTGCCACA,-0.00257 ± 8.5e-05
10,GATATCCC,-0.108 ± 0.023
11,ATTATATC,0.247 ± 0.059
12,GGAGCTTA,-0.168 ± 0.098
13,ACGTGCAA,0.3 ± 0.035
14,ATGTGCGG,0.0139 ± 0.1
15,ACCCGAAC,-0.0582 ± 0.096
16,CTGTTATA,0.055 ± 0.085
17,CCTTTGCG,0.00668 ± 0.0019
18,ACCATGCC,0.00171 ± 0.051
19,ACCCCCCG,-0.2 ± 0.1
20,ATATTTAA,0.302 ± 0.021
